According to PubChem BioAssay AID2242 (National Center for Advancing Translational Sciences (NCATS), 2010):
“And” between values parts separate entries of the source, which are not always exact repeats. Equal values may be shown once. Among all 200,000 compounds or so, about 720 (0.36%) were called active. About 8% were inconclusive and are not listed. The call rests on the fitted dose curve; in most records, active means well fitted activation curve with a large enough effect; inconclusive means small, poorly fitted or top-dose-only effect, or effect the other way, or another doubt; inactive means flat fitted curve, though single readings scatter. The list shows a part of the results.

biological target: Lysosomal alpha-glucosidase (Homo sapiens) (UniProt P10253); assay: qHTS Assay for Activators of Human alpha-Glucosidase as a Potential Chaperone Treatment of Pompe Disease; conditions: purified enzyme, 4-MU-alpha-glucoside fluorescence, 20 min; series mostly up to 76.9 µM; further: nearly all actives have a fitted effect of over 80% in size
Procedure, shortened: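 Fluorogenic assay, 4 nM enzyme, 400 uM 4-methylumbelliferyl-[…], pH 5.0 citrate/phosphate buffer with 0.005% Tween-20, compounds up to 77 uM, 20 min at room temperature. NaOH/glycine stop, Ex 365/Em 440 nm; AC50 from Hill fits.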
Potency means the concentration at half of the fitted maximal effect.

Potency, active:
COC(=O)Cc1c(C)c2ccc(OC(=O)c3ccco3)cc2oc1=O 35.5 µM, CCCCn1c2nc3ccccc3nc2c2c(=O)n(-c3ccccc3)cnc21 35.5 µM, CCOC(=O)c1cnc2cc3c(cn2c1=O)CCCC3 28.2 µM, Cc1cc(-c2nc3cccnc3s2)ccc1NS(=O)(=O)c1ccc2c(c1)OCCO2 35.5 µM, Fc1ccc(C2=NN(c3ccccc3)C(c3ccco3)C2)cc1 (stereo not given) 35.5 µM, C=CCSc1nnc(-c2cc3c(s2)-c2ccccc2CC3)o1 25.1 µM, CC(C)(C)c1cc(C(F)(F)F)c(C#N)c(=O)[nH]1 35.5 µM, CCOP(=O)(OCC)c1nc(/C=C/c2ccccc2)oc1NCc1ccccc1 35.5 µM, CCCNC(=O)c1c(N)n(-c2cccc(OC)c2)c2nc3ccccc3nc12 35.5 µM, COC(=O)Nc1nnc(/C=C/c2ccccc2)s1 31.6 µM, CCCCNC(=O)CCC(=O)Nc1ccc2nc(N3CCCCC3)cc(C)c2c1 25.1 µM, COc1ccc(-c2cn3cccnc3n2)cc1 35.5 µM, O=c1oc2cc(O)ccc2c2c1CCCC2 35.5 µM, Cc1ccc(-c2cn3cccnc3n2)cc1 35.5 µM, O=C(NCCc1ccccc1)c1cnc2ccccn2c1=O 25.1 µM, CC(OC(=O)c1cc2c(ccc3ccccc32)oc1=O)c1nc2ccccc2s1 (stereo not given) 28.2 µM, COc1ccc(-c2c(C#N)c(N)nc3c2CCc2ccccc2-3)cc1OC 35.5 µM, CC(=O)Nc1cc2ccc(OC(C)=O)cc2oc1=O 35.5 µM, Cc1ccc(-c2cc(C(=O)NCCCn3ccnc3)c3ccccc3n2)s1 28.2 µM, Cc1ccc(-n2c3nc(=O)[nH]c(=O)c-3cc3c(C)nn(-c4ccccc4)c32)c(C)c1 25.1 µM, O=c1c(-c2nc3ccccc3s2)cccn1Cc1ccc(Cl)cc1 10 µM, Cc1cccn2c(=O)c3cc(C(=O)NCCCN4CCCC4=O)n(C)c3nc12 35.5 µM, Cc1cc(NCCCN2CCOCC2)n2c(nc3ccccc32)c1C#N 31.6 µM, CCOC(=O)c1cccc(-n2c(-c3ccc(OC)cc3)nc3nc4ccccc4nc32)c1 5.01 µM, Cc1ccc(Cn2cccc(-c3nc4ccccc4s3)c2=O)cc1 28.2 µM, O=c1c(-c2nc3ccccc3s2)cccn1Cc1ccc(Cl)c(Cl)c1 28.2 µM, COC(=O)C1=CN(Cc2ccc(OC)cc2)C=C(C(=O)OC)C1c1ccsc1 25.1 µM, C=CCn1c(-c2ccc(OC)cc2)nc2nc3ccccc3nc21 35.5 µM, Cc1cccc(-n2c3nc(=O)[nH]c(=O)c-3cc3c(C)nn(-c4ccccc4)c32)c1 20 µM, CCCn1c(-c2cccs2)nc2nc3ccccc3nc21 35.5 µM, Cc1[nH]c2ccccc2c1C(O)CN1CCN(c2cccc(C(F)(F)F)c2)CC1 (stereo not given) 35.5 µM, Cc1cccc(-n2c3nc(=O)[nH]c(=O)c-3cc3c(C)nn(-c4ccccc4)c32)c1C 22.4 µM, Cc1cccc(S(=O)(=O)Nc2ccc(-c3nc4ccc(C)cc4s3)cc2)c1 31.6 µM, CC(=O)Nc1cc2c(ccc3ccccc32)oc1=O 25.1 µM, FC(F)(F)Oc1ccc(-c2cn3cccnc3n2)cc1 35.5 µM, COc1cc(=O)n(C)c2cc(N(C)C)ccc12 31.6 µM, COCCCn1cnc2oc3nc4ccccc4nc3c2c1=O 35.5 µM, O=C(O)c1cc2c(ccc3ccccc32)oc1=O 35.5 µM, COC(=O)C1=CN(Cc2ccc(OC)cc2)C=C(C(=O)OC)C1c1cccs1 25.1 µM, N=c1oc2cc(O)ccc2cc1C(=O)Nc1nc2ccccc2s1 35.5 µM, C=CCn1c(-c2cccs2)nc2nc3ccccc3nc21 35.5 µM, Nc1cc(C(=O)O)c(Oc2ccc(Cl)cc2Cl)cc1C(=O)O 35.5 µM, COc1cc2nc(N(C)CCCNC(=O)C3CCCO3)nc(N)c2cc1OC (stereo not given) 35.5 µM, CCC(C)n1c(-c2cccs2)nc2nc3ccccc3nc21 (stereo not given) 35.5 µM, CC(C)Cn1c(-c2cccs2)nc2nc3ccccc3nc21 35.5 µM, CCc1cc2c3c(c(=O)oc2cc1O)CCCC3 28.2 µM, Cc1ccc2nc3c(cc(C(=O)NCCCn4ccnc4)n3C)c(=O)n2c1 35.5 µM, O=c1c(-c2nc3ccccc3s2)cccn1Cc1ccccc1 39.8 µM, CC(C)c1cc(NCCCN2CCOCC2)n2c(nc3ccccc32)c1C#N 31.6 µM, Cc1cccn2c(=O)c3cc(C(=O)N4CCN(C(=O)c5ccco5)CC4)n(C)c3nc12 35.5 µM, CCOC(=O)c1cc2c(ccc3ccccc32)oc1=O 35.5 µM, N#Cc1c(C(F)(F)F)cc(-c2cccs2)nc1SCc1cccnc1 35.5 µM, N=c1oc2cc(O)ccc2cc1C(=O)Nc1ccccn1 35.5 µM, O=C(O)C(=O)/C(=C\c1cccc(Cl)c1)c1ccc2ccccc2n1 28.2 µM, COc1cc2nc(N3CCN(C(=O)C4COc5ccccc5O4)CC3)nc(N)c2cc1OC (stereo not given) 39.8 µM, COc1cc2nc(N3CCN(C(=O)C4CCCO4)CC3)nc(N)c2cc1OC (stereo not given) 35.5 µM and 39.8 µM, O=C(c1cc2c(ccc3ccccc32)oc1=O)N1CCCC1 31.6 µM, CC1(C)CN(c2ccc(-c3ccnc4ncnn34)cc2)C1=O 28.2 µM, CCCn1nc(C(=O)Oc2ccc3c(C)cc(=O)oc3c2)c2ccccc2c1=O 35.5 µM, CC1=CN2C(=NC(=O)CC2(C)C(=O)N(CC(=O)NC2CCCC2)c2ccccc2C)C=C1 (stereo not given) 35.5 µM, Nc1nc(N)c2nc(-c3ccccc3)c(N)nc2n1 39.8 µM, O=C(NCCN1CCOCC1)c1cc2c(=O)n3ccccc3nc2n1Cc1ccccc1 35.5 µM, COc1ccc2nc(N3CCOCC3)cc(C)c2c1 39.8 µM, CC(=O)Oc1cc(OC(C)=O)c2c(C)cc(=O)oc2c1 35.5 µM, CC(C)CN(Cc1c(O)ccc2c3c(c(=O)oc12)CCC3)CC(C)C 31.6 µM, Cc1c(C)c2cc(Cl)c(O)c(CN3CCCCC3)c2oc1=O 14.1 µM, CC(C)c1cc(=O)oc2c3c4c(cc12)CCCN4CCC3 35.5 µM, CCc1cc2c(C)cc(=O)oc2cc1OC(=O)C1CCCN1C(=O)OC(C)(C)C (stereo not given) 31.6 µM, c1ccc(Cn2c(-c3ccco3)nc3nc4ccccc4nc32)cc1 35.5 µM, c1coc(-c2nc3nc4ccccc4nc3n2CC2CCCO2)c1 (stereo not given) 25.1 µM, CC(C)CCn1c(N)c(S(=O)(=O)c2cccs2)c2nc3ccccc3nc21 35.5 µM, CCCc1cc(=O)oc2c(CN3CCCC3)c(O)ccc12 35.5 µM, N#Cc1c(-c2ccco2)cc(-c2ccccn2)nc1N 28.2 µM, COC(=O)C1=CN(C(C)C)C=C(C(=O)OC)C1c1cccc(OC)c1 28.2 µM, O=c1c2ccccc2[nH]c2ccc(F)cc12 31.6 µM, CCc1c(C)c2ccc(O)c(CN(C)C)c2oc1=O 35.5 µM, C=CCn1c(N)c(S(=O)(=O)c2cccs2)c2nc3ccccc3nc21 35.5 µM, CCCc1cc(NCCCCO)n2c(nc3ccccc32)c1C#N 35.5 µM, CCn1cc(C2C(C(=O)Nc3ccc(Br)cn3)=C(C)NC3=C2C(=O)CCC3)c(C)n1 (stereo not given) 31.6 µM, O=C(NC1CC1)c1cc2c(s1)-c1ccccc1OC2 35.5 µM, COCCn1c(N)c(C(=O)OCc2ccccc2)c2nc3ccccc3nc21 31.6 µM, CCCCn1c(NS(=O)(=O)c2ccc(C)cc2)c(S(=O)(=O)c2ccccc2)c2nc3ccccc3nc21 50.1 µM, CN(C)Cc1c(O)ccc2c3c(c(=O)oc12)CCCCC3 35.5 µM, CC(C)(C)OC(=O)c1c(N)n(CCCN2CCCC2=O)c2nc3ccccc3nc12 31.6 µM, COCCn1c(N)c(C(=O)NCC2CCCO2)c2nc3ccccc3nc21 (stereo not given) 35.5 µM, Cc1cc(C)n(-c2nc3ccccc3[nH]c2=O)n1 39.8 µM, O=C(Nc1cccc(-c2cn3cccnc3n2)c1)c1ccco1 28.2 µM, CCCc1cc(=O)n2c([nH]c3ccccc32)c1C#N 39.8 µM, CCCCN(CC)CCCNC(=O)c1cc2cc3ccc(OC)cc3nc2o1 31.6 µM, CSCCC(NC(C)=O)C(=O)Oc1ccc2c3c(c(=O)oc2c1)CCCC3 (stereo not given) 35.5 µM, Cc1cccc(N=c2oc3cc(O)ccc3cc2C(N)=O)c1 35.5 µM, Nc1c(Cl)cc(Cl)cc1C(=O)OCC(=O)NC1CC1 35.5 µM, COCCn1c(-c2ccco2)nc2nc3ccccc3nc21 35.5 µM, CCc1cc2c(CN3CCN(C)CC3)cc(=O)oc2cc1O 35.5 µM, CCN1CCN(C(c2cc3cc4c(cc3[nH]c2=O)OCO4)c2nnnn2C(C)(C)CC)CC1 (stereo not given) 39.8 µM
